Measurements taken from PubChem BioAssay AID1645875 (National Center for Advancing Translational Sciences (NCATS), 2021).
Records with an inconclusive call do not appear. Activity calls are given as the source filed them. The call rests on the fitted dose curve; in most records, active means well fitted inhibition curve with a large enough effect; inconclusive means small, poorly fitted or top-dose-only effect; inactive means no such curve, though single readings can be large or run the other way.

Biological target: N-terminal Xaa-Pro-Lys N-methyltransferase 1 (Homo sapiens) (UniProt Q9BV86)
Assay: Orthogonal qHTS for Inhibitors of N-terminal methyltransferase 1 (NTMT1): ThioGlo Assay
Conditions: NTMT1 SAHH-coupled ThioGlo fluorescence, 30 min; series mostly up to 84.5 µM; activity, negative = inhibition: at the top concentration
How it was run: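 125 nM NTMT1 pre-incubated 1 min at room temperature with titrated compounds, then 100 uM SAM, 10 uM SAHH and 15 uM ThioGlo3 (final) added. Fluorescence (ex 340/em 450 nm) read before and after 30 min in the dark, normalized to the initial background.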

Sequence of N-terminal Xaa-Pro-Lys N-methyltransferase 1 (Homo sapiens) (Q9BV86 whole entry, looked up): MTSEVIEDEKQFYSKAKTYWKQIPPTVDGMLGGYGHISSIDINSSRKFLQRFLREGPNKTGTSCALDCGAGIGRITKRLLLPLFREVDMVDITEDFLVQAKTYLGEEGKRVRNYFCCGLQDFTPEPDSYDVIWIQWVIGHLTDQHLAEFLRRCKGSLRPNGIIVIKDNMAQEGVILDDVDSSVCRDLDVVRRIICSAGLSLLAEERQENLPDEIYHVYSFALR

SMILES	Potency	activity, negative = inhibition
COc1ccc2cc3c(NC(=O)c4ccco4)nn(C)c3nc2c1	49.4 µM (active)	–
OCCn1cc(-c2cnc3nnn(Cc4ccc5ncccc5c4)c3n2)cn1	17.5 µM (active)	–
CCN1CCCN(c2nc(NC3CCN(C(C)C)CC3)c3cc(OC)c(OCCCN4CCCCC4)cc3n2)CC1	38.8 µM (active)	–
COc1cc2c(NC3CCN(C(C)C)CC3)nc(N3CCCCCC3)nc2cc1OCCCN1CCCC1	38.8 µM (active)	–
CC(C)c1cc2c(c(O)c1O)[C@@]13CCCC(C)(C)C1[C@@H](O)[C@@H]2OC3=O (some centres undefined)	12.2 µM (active)	–
COc1cc2c(NC3CCN(CC4CCCCC4)CC3)nc(N3CCCN(C)CC3)nc2cc1OCCOCCN(C)C	–	299% (inactive)
Cc1cc2c(c(=O)[nH]1)OC(C(O)CC(C)C)O2 (centres undefined)	19.7 µM (active)	–
COc1cc2c(NC3CCN(C)CC3)nc(N3CCCN(C)CC3)nc2cc1OCCCN1CCCCC1	43.5 µM (active)	–
O=C(Nc1ccccc1)c1ccc(Nc2nnc(-c3ccc(O)cc3)c3ccccc23)cc1	27.8 µM (active)	–
Nc1ccc(C(=O)Nc2cccc(-c3nc(N4CCOCC4)c4oc5ncccc5c4n3)c2)cn1	22.1 µM (active)	–
CN=c1nc(-c2ccccc2)n(-c2ccccc2)s1	5.55 µM (active)	–
O=C(O)c1ccc(Cc2c(-c3cccc(-c4ccccc4)c3)[nH]n(-c3nc(C(=O)O)cs3)c2=O)cc1	–	-6.37% (inactive)
COc1c/c(=C2\C=c3ccccc3=N2)[nH]/c1=C/c1[nH]c(C)cc1C	24.8 µM (active)	–
O=S(=O)(Cc1ccccc1)Nc1ccc(-c2ccc3c(cnn3-c3ccc(F)cc3)c2)c(C(F)(F)F)c1	–	-18.7% [at 114 µM] (inactive)
COc1cc2c(NC3CCN(C4CCCCC4)CC3)nc(N3CCCN(C)CC3)nc2cc1OCCOCCN(C)C	43.5 µM (active)	–
COc1cc2nc(N3CCOCC3)nc(NC(C)C)c2cc1OC	–	82.2% (inactive)
Cc1[nH]c(/C=C2\C(=O)Nc3cc(-c4ccccc4)ccc32)c(C)c1CCC(=O)O	9.87 µM (active)	–
COc1cc2c(NC3CCN(CC4CCCCC4)CC3)nc(N3CCCN(C)CC3)nc2cc1OCCCN1CCCCC1	43.5 µM (active)	–
COc1c(C(C)C)c(O)c(O)c2c1C(OC)[C@H]1OC(=O)[C@@]23CCCC(C)(C)[C@H]13 (some centres undefined)	6.1 µM (active)	–
Fc1cc(-c2cccc3ncc(-c4cnn(C5CCNCC5)c4)nc23)cc(F)c1CN1CCOCC1	34.5 µM (active)	–
CC/C(=C(\c1ccccc1)c1ccc(OCCN(C)C)cc1)c1ccccc1	–	-30.2% [at 170 µM] (inactive)
N.N.N.N.N.N.N.N.N.N.N.N.N.N.O.O.[Ru+4].[Ru+5].[Ru+5]	34.5 µM (active)	–
COc1cc2nc(N(C)C)nc(NC3CCN(C)CC3)c2cc1OC	–	83.9% (inactive)
COc1cc2c(NC3CCN(C(C)C)CC3)nc(N3CCCN(CC4CCCCC4)CC3)nc2cc1OCCCN1CCCC1	12.3 µM (active)	–
CC[C@@H](c1ccc(F)c(F)c1)n1c(C(=O)OC)c(-c2ccno2)[nH]c1=S	6.98 µM (active)	–
COc1cc(N2CCN(C(C)=O)CC2)ccc1Nc1ncc(Cl)c(Nc2ccc(N3CCN(C(C)=O)CC3)cc2OC)n1	22.1 µM (active)	–
COc1cccc(C2=Nn3c(nnc3-c3ccccc3C)SC2)c1	27.4 µM (active)	–
COc1cc2nc(N3CCN(C(=O)c4ccco4)C4CCCCC43)nc(N)c2cc1OC (centres undefined)	55.5 µM (active)	–
NC(=O)c1cccc(-c2cc(OC(=O)NC3CCCCC3)ccc2O)c1	–	-7.27% [at 114 µM] (inactive)
